Reference: PubChem BioAssay AID734 (The Scripps Research Institute Molecular Screening Center, 2007)
Hit rate of the full screen: of about 5,100 compounds, fewer than 10 were called active.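 The calls were made as follows: active = inhibition above the mean inhibition over all tested compounds plus 3 SD (cut at about 75% in these data); inactive = the rest.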 A selection follows.

These compounds were tested against Collagenase 3 (Homo sapiens) (UniProt P45452) (assay: human MMP13 inhibition, fluorescence-interfering compounds – biochemical, possible fluorescent artifacts, delta fluorescence, confirmation (AID 734;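 also: 0% = DMSO only wells and 100% = 8 µM reference MMP13 inhibitor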)). Settings: MMP13 fTHP FRET cleavage, delta fluorescence 4 h; hits give high values;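 each compound tested at 4 µM nominal in triplicate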.

inhibition, inactive:
COC(=O)c1[nH]c2cccc(OC)c2c1NC(=O)CN1CCC(C(N)=O)(N2CCCCC2)CC1 5.66%
CCCSc1n[nH]c(NC(C)=O)n1 3.35%
O=c1cc(CN2CCN(c3ccccc3)CC2)c2cc(O)c(-c3ccccc3)cc2o1 8.57%
O=C(Nc1ccon1)c1cnc2sccn2c1=O 3.24%
CCOc1ccc(C2CC(c3cccc(Cl)c3)n3nc(N)nc3N2)cc1 (stereo unspecified) 4.79%
CCOc1ccc(C2C(C(=O)OC)=CN(CCOC)C=C2C(=O)OC)cc1 -14.5%
c1ccc(-c2noc(-c3cccc4ccccc34)n2)nc1 6.64%
COC(=O)c1c(-n2cnnn2)sc(C)c1C 2.3%
COC(=O)C1=CNC=C(C(=O)OC)C1c1cccc(OC)c1 27.7%
Cc1cc(NC(=O)CSc2ccc3nnc(-c4cccnc4)n3n2)no1 0.22%
Cc1oc2c(CN3CCOCC3)c(O)ccc2c(=O)c1-c1ccc(Br)cc1 6.41%
CCOC(=O)c1cccnc1SCc1cc(=O)n2ccccc2n1 3.91%
COC(=O)c1cc2c(C)nn(-c3ccccc3)c2s1 5.12%
O=C1NC(c2ccco2)Nc2ccccc21 (stereo unspecified) -3.14%
Cc1cc(C)n(-c2nc(-c3cccc(Cl)c3)cs2)n1 8.4%
N#Cc1cc2c(nc1SCC(=O)Nc1nccs1)CCCCC2 -11%
CC(C)CCSc1nc2c(c(=O)[nH]c(=O)n2C)n1CCc1ccccc1 5.17%
CS(=O)(=O)N1CCc2cc(C(=O)N3CCOCC3)ccc21 5.36%
CCOC(=O)c1cc(-c2cccs2)nc2onc(C)c12 -44.4%
COc1cc2ccccc2cc1C(=O)OCC(=O)N1CCOCC1 6.42%
Cc1onc(-c2ccccc2)c1C(=O)Nc1ccc2c(C)cc(=O)oc2c1 2.15%
COc1ccc(-c2nnc(Nc3nc4c(OC)cccc4s3)o2)cc1 7.97%
CC(=O)Nc1nonc1-c1nc2ccccc2n1Cc1nnc(C)o1 4.74%

inhibition, active:
Oc1ccc(N=Cc2ccc(-c3cccs3)s2)cc1 90.8%
O=S(=O)(Nc1ccc(-c2nc3cccnc3s2)cc1)c1cccs1 198%
Cc1nn(-c2ccccc2)c2sc(-c3n[nH]c(=S)o3)cc12 75.6%
